Results filed as inconclusive are left out. Active and inactive are the calls of the source. Calls follow the shape of the dose curve; as a rule, active = well fitted curve in the direction sought with a large enough effect; inconclusive = small, poorly fitted or top-dose-only effect, or another doubt; inactive = no such curve, though single readings can be large or run the other way.
Assay: Secondary Assay for Activators of Human Pyruvate Kinase M2 isoform - Cell Titer Glo Cytotoxicity for Probe SAR
Conditions: HeLa viability, CellTiter-Glo ATP luminescence, 24 h; series mostly up to 58.2 µM
Procedure: NIH Chemical Genomics Center [NCGC]
Matthew G. Vander Heiden, M.D., Ph.D. [Harvard Medical School, 77 Avenue Louis Pasteur, Boston, MA 02115]
We have identified a series of activators of the M2 isoform of human pyruvate kinase. The assay described here examines the cytotoxicity of these compounds by measuring the total ATP content of Hela cells after 24 hrs of exposure to compound.
500 Hela cells/ 4ul in media (DMEM with high glucose, 10% FBS, 1x Pen Strep, 1x NEAA) were dispensed into a white solid 1536-microwell plate with a Thermo Multidrop. The plates were incubated at 37 degrees Celsius for 24 hours. The cells were then treated with compounds using the Kalypsys pin tool, delivering 23 nl of test compounds and the control doxorubicin. The plates were then incubated for an additional 24 hours at 37 degrees C after which 4 ul of Promega Cell-Titer Glo was dispensed using the Thermo Multidrop. The plates were incubated at room temperature for 10 min before reading luminescence on the Perkin Elmer ViewLux with images collected with 2x binning and a 5 sec exposure time.
In the case of `COc1cccc(OC2=NS(=O)(=O)c3ccccc32)c1`, the outcome is reported as “inactive”.
For `CCNc1cccc(S(=O)(=O)N2CCCN(S(=O)(=O)c3ccc4c(c3)OCCO4)CC2)c1`, the outcome was “inactive”.
With `Cc1ccc(Cl)cc1NS(=O)(=O)c1cc2c(cc1F)NC(=O)CC2` the outcome was “inactive”.
In the case of `Cc1ccc(NS(=O)(=O)c2ccc3c(c2)CCC(C)(C)O3)cc1C`, the outcome is reported as “inactive”.
With `O=C1CCc2cc(S(=O)(=O)Nc3ccc(Cl)cc3)ccc2N1` the outcome was “inactive”.
In the case of `CCCCN1C(=O)c2ccccc2C1=O`, the outcome is reported as “inactive”.
For `Cc1ccc(NS(=O)(=O)c2cc3c(cc2Cl)NC(=O)CO3)cc1C`, the outcome was “inactive”.
For `O=C1CCc2cc([S+](=O)([O-])Nc3ccc(N[S+](=O)([O-])c4ccc5c(c4)CCC(=O)N5)cc3)ccc2N1`, the outcome was “inactive”.
For `Cc1c(Cl)cccc1NS(=O)(=O)c1cc2c(cc1F)NC(=O)CC2`, the outcome was “inactive”.
In the case of `O=C1CCc2cc(S(=O)(=O)Nc3ccc4ccccc4c3)ccc2N1`, the outcome is reported as “inactive”.
With `CC(C)Nc1cccc(S(=O)(=O)N2CCCN(S(=O)(=O)c3ccc4c(c3)OCCO4)CC2)c1` the outcome was “inactive”.
In the case of `COc1ccc(Nc2c(-c3ccc(C)o3)nc3ccccn23)cc1`, the outcome is reported as “inactive”.
With `O=C1c2ccccc2C(=O)N1c1cccc2ccncc12` the outcome was “inactive”.
For `Cc1ccc(-c2nc3ccccn3c2Nc2ccccc2C)o1`, the outcome was “inactive”.
In the case of `Cc1ccc(NS(=O)(=O)c2ccc3c(c2)CC(=O)N3)cc1C`, the outcome is reported as “inactive”.
In the case of `CCNc1cccc(S(=O)(=O)N2CCN(S(=O)(=O)c3ccc4c(c3)OCCO4)CC2)c1`, the outcome is reported as “inactive”.
With `O=C1CCc2cc(S(=O)(=O)Nc3cccc(F)c3)ccc2N1` the outcome was “inactive”.
For `COc1cccc(N2C(=O)c3ccccc3C2=O)n1`, the outcome was “inactive”.
In the case of `CNc1cc2c(cc1S(=O)(=O)Nc1ccc(C)c(C)c1)CCC(=O)N2`, the outcome is reported as “inactive”.
In the case of `CC(=O)N1CCc2cc(S(=O)(=O)Nc3ccc(C)c(C)c3)ccc21`, the outcome is reported as “inactive”.
In the case of `O=C1CCc2cc(S(=O)(=O)Nc3ccncc3)ccc2N1`, the outcome is reported as “inactive”.
For `O=C1c2ccccc2C(=O)N1c1ccc2ncccc2c1`, the outcome was “inactive”.
In the case of `O=C1c2ccccc2C(=O)N1c1cccnc1`, the outcome is reported as “inactive”.
In the case of `Cc1c(Cl)cccc1NS(=O)(=O)c1cc2c(cc1Cl)CCC(=O)N2`, the outcome is reported as “inactive”.
In the case of `Cc1ccc(NS(=O)(=O)c2cc3c(cc2N(C)C)NC(=O)CC3)cc1C`, the outcome is reported as “inactive”.
With `Cc1ccc(NC(=O)c2ccc3c(c2)CCC(=O)N3)cc1C` the outcome was “inactive”.
For `Cc1ccc(NS(=O)(=O)c2ccc3ccccc3c2)cc1C`, the outcome was “inactive”.
With `Cc1ccc(NS(=O)(=O)c2cc3c(cc2-c2ccco2)NC(=O)CO3)cc1C` the outcome was “inactive”.
In the case of `O=C1CCc2cc(S(=O)(=O)Nc3ccc4c(c3)OCCO4)ccc2N1`, the outcome is reported as “inactive”.
For `Cc1ccc2nc(-c3ccc(C)o3)c(Nc3ccc(F)cc3)n2c1`, the outcome was “inactive”.
In the case of `O=C1c2ccccc2C(=O)N1c1ncccc1O`, the outcome is reported as “inactive”.
In the case of `Cn1c2cc(S(C)=O)sc2c2cnn(Cc3cccc(O)c3)c(=O)c21` (stereo not given), the outcome is reported as “inactive”.
For `O=C1c2ccccc2C(=O)N1c1cccc(O)c1`, the outcome was “inactive”.
In the case of `N#Cc1ccc(NS(=O)(=O)c2ccc3c(c2)CCC(=O)N3)cc1`, the outcome is reported as “inactive”.
With `Cc1ccc(Nc2c(-c3ccsc3)nc3cccc(C)n23)cc1` the outcome was “inactive”.
With `Cc1ccc(-c2nc3ccc(Cl)cn3c2Nc2ccccc2)o1` the outcome was “inactive”.
With `CN=c1nc(-c2ccccc2)n(-c2ccccc2)s1` the outcome was “inactive”.
In the case of `Cc1ccc(NS(=O)(=O)c2ccc3c(c2)N(C)CCO3)cc1C`, the outcome is reported as “inactive”.
With `Cc1cc(N2C(=O)c3ccccc3C2=O)n[nH]1` the outcome was “inactive”.
For `Fc1ccccc1-c1ccc(-c2nc3ccc(Cl)cn3c2Nc2ccc(Cl)cc2)o1`, the outcome was “inactive”.
